Experimental data as given in PubChem BioAssay (EPA / NIEHS).
Where “and” joins values, the source holds several entries; their conditions need not be identical. Identical values can stand only once. Calls of active or inactive are those of the source. How the source made its calls: active means hit-call score of the fitted dose curve at least 0.9, where 1 is the maximum; inactive means score below 0.9.

test: BSK_MyoF_SRB: Viability Assessment in the BioMAP Diversity Plus: MyoF Assay (AID 2284267); conditions: primary human lung fibroblasts
Procedure: BSK_MyoF is a cell-based, multiplexed-readout assay that uses lung fibroblasts, […], with measurements taken at 24 hours after chemical dosing in a microplate: 96-well plate.BSK_MyoF_SRB is an assay component measured in the BSK_MyoF assay. It measures 0.1% sulforhodamine related to cell death using Sulforhodamine staining technology.Data from the assay component BSK_MyoF_SRB was analyzed at the endpoint, BSK_MyoF_SRB, in the positive analysis fitting direction relative to DMSO as the negative control and baseline of activity. Using a type of viability reporter, gain or loss-of-signal activity can be used to understand protein changes. To generalize the intended target to other relatable targets, this assay endpoint is annotated to the 'cell morphology' intended target family, where the subfamily is 'cell conformation'.
The levels of cell surface (or secreted, indicated by the prefix "s") biomarker endpoints were measured by ELISA. Overt cytotoxicity to cells in confluent adherent cultures (all systems other than the BT system) was assessed by measuring total protein levels using sulforhodamine B (SRB) staining in parallel cultures at the time of biomarker measurements, indicated as SRB endpoints. For proliferation assays for adherent cell types, individual cell types are cultured at sub-confluence and relative cell numbers quantified by SRB staining at time points optimized for each system (48 h: 3C and CASM3C systems; 72 h: BT and HDF3CGF systems; 96 h: SAg system). SRB was performed by staining cells with 0.1% SRB after fixation with 10% TCA and reading wells at 560 nm.Viability and proliferation of PBMC (T cells) was quantified by Alamar Blue reduction for the SAg and BT systems. For PBMC viability (referred to as PBMC Cytotoxicity within the assay endpoint names), cells were plated (75,000/well in a 96-well plate) and then chemical samples added for 1 h before addition of activators, SEB and TSST-1 (20 ng/mL final concentration each). Cells were incubated for 90 h. Then, Alamar Blue (20 uL/well) (Invitrogen, Cat DAL1100) was added for 6 h, and the plates were read with a fluorescence microplate reader at 546/580 nm (excitation/emission). For PBMC proliferation, cells were plated and activated as above but incubated for only 16 h prior to addition of Alamar Blue. Plates were read after 6 h.

| SMILES | outcome | AC50 |
| --- | --- | --- |
| OCc1c[nH]c2ccccc12 | inactive |  |
| O=S(=O)(O)CCC(F)(F)C(F)(F)C(F)(F)C(F)(F)C(F)(F)C(F)(F)F | inactive |  |
| OC(O)(C(F)C(O)(O)C(F)(F)F)C(F)(F)F | inactive |  |
| Cc1cccc(O)c1C | inactive |  |
| FC(F)(F)COC(OCC(F)(F)F)OCC(F)(F)F | inactive |  |
| FC(F)C(F)(F)COCC1CO1 (stereo not drawn) | inactive |  |
| NCC(F)(F)C(F)(F)C(F)(F)C(F)(F)F | inactive |  |
| O=C(Cl)C(F)(F)C(F)(F)C(F)(F)C(=O)Cl | inactive |  |
| S=P(N1CC1)(N1CC1)N1CC1 | inactive |  |
| FC(F)(F)C(F)(F)C(F)(F)C(F)(F)C(F)(F)C(F)(F)I |  | 25.6 µM (active) and 26.5 µM (active) |
| C[Si](C)(C)C(F)(F)C(F)(F)C(F)(F)F | inactive |  |
| FC(F)=C(F)C(F)(F)C(F)(F)C(F)(F)C(F)(F)C(F)(F)C(F)(F)F | inactive |  |
| OCCC(F)(F)C(F)(F)C(F)(F)C(F)(F)F | inactive |  |
